# Bioassay records: PubChem BioAssay, National Center for Advancing Translational Sciences (NCATS)
# Only some compounds are listed: those with a hit (about 6.1% of all), similar ones and a draw of the others.
# D3 ag: activates the human D3 dopamine receptor; P35462; D3R DiscoveRx beta-arrestin cells, luminescence, 90 min; max activation, %; 410,000 tested, 0.58% active; AID 652048; in the data active means max activation above about 30%; further: 0% is about no effect
#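 Agonist mode: compounds and dopamine controls were applied to plated cells for 90 min at 37 degrees C after an overnight attachment at 1500 cells/well. Luminescent read-out followed 30 - 60 minutes at room temperature with DiscoveRx detection reagent.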
# ERG-DNA inh: inhibitors of human ERG Ets domain-DNA interaction. fluorescence polarization, His-ERG Ets domain / labelled DNA. Potency, µM (titrated, usually from 76.9 µM), inactives show at the highest dose FP activity, negative = inhibition, hits mostly inhibitors. 370,000 tested, 0.028% active. AID 624246; active means well fitted inhibition curve with a large enough effect in the polarisation, with a control signal flat; inconclusive means small, poorly fitted or top-dose-only effect, or effect the other way, or a change in a side signal; inactive means no such curve, though single readings can be large or run the other way; the % refers to the polarisation;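 further: polarization taken with two DNA probes labelled with fluorescein and Texas red; potency means the concentration at half of the fitted maximal effect; % of control where 0% means no effect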
#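 His-tagged ERG Ets domain (1 uM in the protein solution; 300mM KCl, 50mM Tris-HCl, 1mM EDTA, 1mM DTT, pH 7.5) received compound, then a probe mix of 5 nM fluorescein-DNA and 100nM Texas-615-DNA. Fluorescence polarization was read for both dyes.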
# D1 ag: human D1 receptor agonism; activation, % at 2 µM; HEK293 T-REx D1 cells, calcium flux, agonist mode; 360,000 tested, 1% active; P21728; in the data active means activation above about 30%; further: 0% is about no effect
# Target sequence (P21728 whole entry, looked up): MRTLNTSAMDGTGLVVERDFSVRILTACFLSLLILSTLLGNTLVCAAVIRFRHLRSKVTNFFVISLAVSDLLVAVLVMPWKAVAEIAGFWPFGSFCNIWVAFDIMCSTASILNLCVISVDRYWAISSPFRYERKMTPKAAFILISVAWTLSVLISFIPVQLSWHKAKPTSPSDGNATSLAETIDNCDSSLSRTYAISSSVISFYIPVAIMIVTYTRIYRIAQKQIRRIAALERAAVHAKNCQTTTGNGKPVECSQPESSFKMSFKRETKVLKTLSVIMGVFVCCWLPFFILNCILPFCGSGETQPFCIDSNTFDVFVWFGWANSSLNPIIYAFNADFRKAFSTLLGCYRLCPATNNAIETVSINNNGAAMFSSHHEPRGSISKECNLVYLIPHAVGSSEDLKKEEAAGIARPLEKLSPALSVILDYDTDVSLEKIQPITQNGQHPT
#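 Agonism was scored from calcium flux recorded over 180 s (1 read/s) after pintool compound addition, following a 10-cycle baseline. Cells were inducible force-coupled HEK293 TREx D1, plated overnight at 30 C and loaded with no-wash calcium dye.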
# DRD3 antagonist: antagonists of human D3 dopamine receptor; P35462; D3R cells, DiscoveRx beta-arrestin luminescence, antagonist mode; active compounds read low; max response, negative = inhibition, %; 360,000 tested, 2.5% active; AID 652054; in the data active means max response below about -50%; inconclusive means no clear call, values can overlap the other calls; further: on the % scale 0 is the no-effect control and ±100 the full control effect
#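 Cells plated overnight at 1500 cells/well, then exposed to library compounds with dopamine controls for 90 minutes at 37 degrees C. DiscoveRx reagent added for 30–60 minutes at room temperature; luminescence read, quantitative HTS format.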
# D1 potentiator: human D1 dopamine receptor positive modulation | P21728 | potentiation, % at 10 µM | 360,000 tested, 0.036% active | HEK293 TREx D1 cells, calcium flux, dopamine EC20 potentiation | AID 504651; in the data active means potentiation above about 30%; further: 0% is about no effect
# D1 antagonist: blocks dopamine activation of the human D1 receptor; P21728; HEK293 TREx D1 cells, calcium flux, dopamine EC80; active compounds read low; activity change, negative = inhibition, % at 10 µM; 360,000 tested, 3.2% active; AID 504652; in the data active means activity change below about -30%; further: on the % scale 0 is the no-effect control and ±100 the full control effect
#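 After overnight tetracycline induction at 30 C, force-coupled D1 HEK293 cells took up a no-wash calcium dye at room temperature. Compounds were added and monitored 180 s, and the response to EC80 dopamine was then recorded.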
# * = called active by the depositor; ? = inconclusive; / = no result shown; ! = not active in a repeat.
SMILES,D3 ag,ERG-DNA inh,D1 ag,DRD3 antagonist,D1 potentiator,D1 antagonist
Cc1ccc(F)cc1NC(=O)Nc1cc(C(C)(C)C)nn1C,1,-11%,2,3,-8,-4
Cc1ccccc1NC(=S)NC1CC2CCC(C1)N2Cc1ccco1 (stereo not given),-24,8%,1,-15,5,-30
Cc1ccc(C)c(NC(=O)Cn2c(=O)n(Cc3ccccc3)c(=O)c3oc4ccccc4c32)c1,2,1%,0,/,-4,-1
COC(=O)C1=C(C(=O)OC)[C@@H]2N(C)c3ccccc3[C@@]23C[C@@H](CO)N(C(=O)C2CCC2)C3=N1,-20,-1%,/,-53*,/,/
CCc1nc2c(OCCC3CCCCC3)cccn2c1N(C=O)Cc1ccc(OC)cc1,-12,/,/,-77*,/,/
O=C(NC(=S)Nc1ccc(CN2CCOCC2)cc1)c1cccc([N+](=O)[O-])c1,-18,-11%,8,0,11,-11
CCCN1Cc2cccc(C(=O)Nc3ccc(CC)cc3)c2C1=O,0,-2%,0,-17,-1,3
Cc1onc(-c2ccccc2)c1C(=O)N1CCCN(C(=O)c2c(-c3ccccc3)noc2C)CC1,-2,-13%,-2,27,-1,-18
COCCNC(=O)c1cc(-c2cccnc2)nc2ccc(Br)cc12,-5,-6%,1,-2,-7,14
COC(=O)C(C(=O)OC)c1ccccc1CNS(=O)(=O)c1ccc(C)cc1,-2,/,/,5,/,/
Cc1nn(C)c(C(=O)NC(=S)Nc2ccccc2Br)c1Cl,3,-11%,2,14,8,-4
OC(c1ccccc1)c1nc(-c2cccc3cccnc23)cs1 (stereo not given),-9,/,/,0,/,/
Clc1ccc2nc(C3CCN(Cc4ccccc4)CC3)[nH]c2c1,-32,-5%,3,-87*,-10,-14
CCN(CC(=O)NC1CCS(=O)(=O)C1)c1ccc([N+](=O)[O-])cc1C#N (stereo not given),-3,-3%,2,-20,-3,-31*
Cc1ccccc1NC(=O)CCN1CCN(C/C=C/c2ccccc2)CC1,25,4%,5,-26,-4,-2
COc1ccc(-c2cc(C)no2)cc1S(=O)(=O)NCCCN1CCN(c2ccccc2)CC1,0,-1%,7,-58*,-17,-33*
O=[N+]([O-])c1cc(/C=N/N2CCOCC2)cs1,7,32µM*,0,-2,-1,-18
O=C(CSc1ccc(-c2ccc(Cl)cc2)nn1)Nc1ccc2c(c1)OCCO2,2,-4%,1,1,-7,-31*
NS(=O)(=O)c1ccc(Nc2nc(-c3ccc4ccccc4c3)cs2)cc1,21,4%,7,30,-4,-10
CC(C)c1ccc(NC(=O)Nc2nc(C(N)c3ccccc3)cs2)cc1 (stereo not given),1,/,/,24,/,/
CC(C)[C@H]1C(=O)Nc2ccccc2N1C(=O)N[C@@H](Cc1ccccc1)C(=O)N[C@@H](Cc1ccccc1)C(=O)O,14,5%,0,-7,0,-31*
Brc1cccc(OCCn2ccnc2)c1,-3,-3%,4,-65*,2,3
COc1cc2c(cc1OC)-c1nnnn1C(C)(C)C2,-5,-15%,3,15,0,4
CC(C)CCNC(=O)c1ccc2c(c1)NC(=O)C(CS(=O)(=O)Cc1cccc(Br)c1)N2 (stereo not given),-23,1%,5,/,-10,-42*
CC(C)(C)c1ccc(C(=O)NC(=S)NNC(=O)c2cccs2)cc1,3,-10%,367*,2,29,156
SMILES,D3 ag,ERG-DNA inh,D1 ag,DRD3 antagonist,D1 potentiator,D1 antagonist
O=C(Nc1cccc(Cl)c1)C1CCCN(S(=O)(=O)c2cnc[nH]2)C1 (stereo not given),-10,-3%,1,0,/,-4
Cc1ccc(NCc2nnc(SCC(=O)N(Cc3ccccc3)C(C)(C)C)o2)c(C)c1,10,-4%,1,28,-3,-45*
O=C(COc1ccc(Cl)cc1)OCC(=O)N1CCCC1,5,-20%,3,22,1,2
CCCCCCNCc1cccc(Br)c1,-31,0%,28,-81*,-5,3
COc1cc(CNCCO)cc(Br)c1OCc1ccccc1Cl,-1,2%,69*,16,5,9
CC(C)N1C(=O)CCC1C(=O)N1CCN(c2ccc(F)cc2)CC1 (stereo not given),0,-6%,2,2,2,-8
Cc1cccc(C)c1NC(=O)C(c1ccc(C#N)cc1)n1c(=O)c(-c2ccccc2)nc2ccccc21 (stereo not given),-19,/,/,-60*,/,/
CC(C)c1cc(C(N)=O)c(NC(=O)C2CCC2)s1,37*,2%,2,-9,-2,4
CN1CCN(c2ccc(-c3cc(NC=O)c4ncc(-c5ccc(F)cc5)n4c3)cc2)CC1,-13,/,/,?,/,/
CN(Cc1ccccc1)C(=O)c1nc2ccccn2c1CN1CCc2sccc2C1,-1,8%,3,11,-4,-33*
O=C(Nc1cccc(S(=O)(=O)N2CCCCC2)c1)c1ccccc1NS(=O)(=O)c1ccc(F)cc1,-2,9%,41*,0,-8,-52*
O=C(CSc1n[nH]c(=O)n1-c1cccnc1)Nc1ccccc1Cl,-6,-5%,6,-8,-3,3
COc1ccc(/C=N/NC(=O)C2(O)c3ccccc3-c3ccccc32)cc1,0,2%,5,-12,1,14
COc1ccc(OC)c(CNC(=O)C2CCCN(c3ncnc4c3nc3n4CCCCC3)C2)c1 (stereo not given),15,-3%,1,17,-1,-33*
CCC(CC)C1C(C#N)=C(N)SC(N)=C1C#N,0,7%,-1,-60*,-1,20
CCOc1ccccc1NC(=O)C(=O)N/N=C/c1cc(Br)ccc1O,3,-4%,5,2,4,21
CCOc1ccc(NC(=O)Nc2cc(C(C)C)c(O)cc2C)cc1,1,2%,0,-10,-5,-47*
COc1ccc2[nH]cc(C(O)CN3CCN(c4ccccc4)CC3)c2c1 (stereo not given),/,/,6,/,-2,-1
CCOc1ccccc1CNS(=O)(=O)c1ccc2c(c1)CCCN2C(C)=O,-2,-1%,9,/,-5,-50*
COc1cc(/C=N/NC(=O)C(C)n2nnc3ccccc32)ccc1O (stereo not given),4,-1%,0,17,-1,-5
Cc1ccc(C(C)C)c(OCCCn2c(=O)oc3ccc(C)cc32)c1,2,0%,14,/,-1,11
CN(C(=O)c1ccc(OC2CCN(S(=O)(=O)N(C)C)CC2)cc1)C1CCCCC1,0,-18%,4,2,-7,-1
COc1cccc(CN2CCN(Cc3ccc4c(c3)OCCO4)CC2CCO)c1 (stereo not given),-13,-1%,5,-28,-3,-4
Cc1c(C(=O)N2CCC(Cc3ccccc3)CC2)cccc1[N+](=O)[O-],2,-6%,2,3,-6,-3
